# In the supplement of paper PMC10849652:
# Of roughly 7,900 targets only a part is listed; those with a hit were picked by preference. About 0.6% of all pairs of compound and target were hits. Unmarked numbers belong to inactive results.
# How the values were obtained:
# Experiment in all cases: log2 fold change, soluble protein after heating vs DMSO (PISA); higher = thermal stabilisation; K562 cells, 10 uM, 30 min; active = over 0.2 and 3.5 SD of the protein, either way, in both replicates (recomputed)
# saracatinib = compound: CN1CCN(CCOc2cc(OC3CCOCC3)c3c(Nc4c(Cl)ccc5c4OCO5)ncnc3c2)CC1 [saracatinib]
# Summary of the method: (§1)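 Soluble protein was quantified by TMTpro 16plex LC-MS/MS after channel sums were equalised. It was obtained as the supernatant after 21,000xg for 90 min from pooled aliquots of K562 cells (2×10^6 cells/mL, 10 μM compound, 30 min) heated for 3 min across 48°C-58°C and extracted in PBS with 0.5% NP-40 at 4°C. Thermal stability values are relative to control samples and come from duplicates. They are given as log2 fold changes.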
# sotrastaurin = compound: CN1CCN(c2nc(C3=C(c4c[nH]c5ccccc45)C(=O)NC3=O)c3ccccc3n2)CC1 [sotrastaurin]
# Summary of the method: as §1
# alvocidib = compound: CN1CC[C@H](c2c(O)cc(O)c3c(=O)cc(-c4ccccc4Cl)oc23)[C@H](O)C1 [alvocidib]
# Summary of the method: as §1
# Tubastatin A = compound: CN1CCc2c(c3ccccc3n2Cc2ccc(C(=O)NO)cc2)C1 [Tubastatin A]
# Summary of the method: as §1
# [1] = compound: CNC(=O)C1=CC=CC=C1NC2=NC(=NC=C2Cl)NC3=C(C=C(C=C3)N4CCOCC4)OC
# Summary of the method: as §1
# defactinib = compound: CNC(=O)c1ccc(Nc2ncc(C(F)(F)F)c(NCc3nccnc3N(C)S(C)(=O)=O)n2)cc1 [defactinib]
# Summary of the method: as §1
# rucaparib = compound: CNCc1ccc(-c2[nH]c3cc(F)cc4c3c2CCNC4=O)cc1 [rucaparib]
# Summary of the method: as §1
# [2] = compound: CNc1nc(-c2ccc3c(N)n[nH]c3c2)cc(N2C[C@@H](C(=O)NC3CCCCC3)CC[C@H]2C)n1
# Summary of the method: as §1
# encorafenib = compound: COC(=O)N[C@@H](C)CNc1nccc(-c2cn(C(C)C)nc2-c2cc(Cl)cc(NS(C)(=O)=O)c2F)n1 [encorafenib]
# Summary of the method: as §1
# [3] = compound: COC(=O)[C@H](CCSC)NC(=O)C1=C(C=C(C=C1)NC[C@H](CS)N)C2=CC=CC=C2
# Summary of the method: as §1
# [4] = compound: COC1=CC=C(C=C1)CN2C=CC3=C2C=C(C=C3)C(=O)NO
# Summary of the method: as §1
# filanesib = compound: CON(C)C(=O)N1N=C(c2cc(F)ccc2F)S[C@@]1(CCCN)c1ccccc1 [filanesib]
# Summary of the method: as §1
# zotarolimus = compound: CO[C@H]1C[C@@H]2CC[C@@H](C)[C@@](O)(O2)C(=O)C(=O)N2CCCC[C@H]2C(=O)O[C@H]([C@H](C)C[C@@H]2CC[C@H](n3cnnn3)[C@H](OC)C2)CC(=O)[C@H](C)/C=C(\C)[C@@H](O)[C@@H](OC)C(=O)[C@H](C)C[C@H](C)/C=C/C=C/C=C/1C [zotarolimus]
# Summary of the method: as §1
# idasanutlin = compound: COc1cc(C(=O)O)ccc1NC(=O)[C@@H]1N[C@@H](CC(C)(C)C)[C@](C#N)(c2ccc(Cl)cc2F)[C@H]1c1cccc(Cl)c1F [idasanutlin]
# Summary of the method: as §1
# alisertib = compound: COc1cc(Nc2ncc3c(n2)-c2ccc(Cl)cc2C(c2c(F)cccc2OC)=NC3)ccc1C(=O)O [alisertib]
# Summary of the method: as §1
# [5] = compound: COc1cc2nc(-c3cc(F)ccc3O)nc(N[C@@H]3CNC[C@H]3C(C)(C)O)c2cc1OC
# Summary of the method: as §1
# gefitinib = compound: COc1cc2ncnc(Nc3ccc(F)c(Cl)c3)c2cc1OCCCN1CCOCC1 [gefitinib]
# Summary of the method: as §1
# [6] = compound: COc1cccc2cc(-c3nc([C@H]4CC[C@H](C(=O)O)CC4)n4ncnc(N)c34)[nH]c12
# Summary of the method: as §1
# lapatinib = compound: CS(=O)(=O)CCNCc1ccc(-c2ccc3ncnc(Nc4ccc(OCc5cccc(F)c5)c(Cl)c4)c3c2)o1 [lapatinib]
# Summary of the method: as §1
# pictilisib = compound: CS(=O)(=O)N1CCN(Cc2cc3nc(-c4cccc5[nH]ncc45)nc(N4CCOCC4)c3s2)CC1 [pictilisib]
# Summary of the method: as §1
# UniProt P61960, sequence (P61960 whole entry, looked up): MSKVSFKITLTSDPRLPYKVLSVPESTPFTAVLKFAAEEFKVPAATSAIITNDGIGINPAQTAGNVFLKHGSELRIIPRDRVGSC
# UniProt A0PJW6, sequence (A0PJW6 whole entry, looked up): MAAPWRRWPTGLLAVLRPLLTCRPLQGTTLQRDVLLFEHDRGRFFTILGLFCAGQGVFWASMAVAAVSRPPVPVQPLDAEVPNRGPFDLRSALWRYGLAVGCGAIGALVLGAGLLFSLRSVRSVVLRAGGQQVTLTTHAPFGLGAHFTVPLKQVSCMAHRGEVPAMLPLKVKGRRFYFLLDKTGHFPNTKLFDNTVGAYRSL
# UniProt Q96DX7, sequence (Q96DX7 whole entry, looked up): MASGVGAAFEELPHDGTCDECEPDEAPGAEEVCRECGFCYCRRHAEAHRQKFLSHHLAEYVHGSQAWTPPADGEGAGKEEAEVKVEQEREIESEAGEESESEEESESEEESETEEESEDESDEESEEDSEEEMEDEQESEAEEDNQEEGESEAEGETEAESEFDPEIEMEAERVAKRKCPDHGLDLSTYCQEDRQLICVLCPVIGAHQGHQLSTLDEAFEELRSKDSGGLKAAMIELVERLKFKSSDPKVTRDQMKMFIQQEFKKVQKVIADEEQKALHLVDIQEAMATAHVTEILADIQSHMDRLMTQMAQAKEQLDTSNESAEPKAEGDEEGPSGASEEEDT
# UniProt Q9NP79, sequence (Q9NP79 whole entry, looked up): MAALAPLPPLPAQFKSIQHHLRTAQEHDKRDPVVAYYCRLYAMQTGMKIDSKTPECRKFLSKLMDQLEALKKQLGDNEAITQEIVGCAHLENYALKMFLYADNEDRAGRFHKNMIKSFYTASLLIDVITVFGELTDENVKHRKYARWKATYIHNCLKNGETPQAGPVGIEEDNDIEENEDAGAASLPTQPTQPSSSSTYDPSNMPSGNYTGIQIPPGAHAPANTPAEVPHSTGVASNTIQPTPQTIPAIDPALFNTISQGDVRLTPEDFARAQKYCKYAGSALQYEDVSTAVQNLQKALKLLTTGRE
# UniProt Q9UK41, sequence (Q9UK41 whole entry, looked up): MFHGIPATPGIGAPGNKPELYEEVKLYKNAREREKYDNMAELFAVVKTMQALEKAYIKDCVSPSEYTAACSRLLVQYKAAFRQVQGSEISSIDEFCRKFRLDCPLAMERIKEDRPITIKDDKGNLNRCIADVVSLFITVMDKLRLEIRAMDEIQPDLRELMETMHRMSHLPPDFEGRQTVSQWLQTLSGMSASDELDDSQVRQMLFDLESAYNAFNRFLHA
# UniProt Q70CQ2, sequence (Q70CQ2 whole entry, looked up): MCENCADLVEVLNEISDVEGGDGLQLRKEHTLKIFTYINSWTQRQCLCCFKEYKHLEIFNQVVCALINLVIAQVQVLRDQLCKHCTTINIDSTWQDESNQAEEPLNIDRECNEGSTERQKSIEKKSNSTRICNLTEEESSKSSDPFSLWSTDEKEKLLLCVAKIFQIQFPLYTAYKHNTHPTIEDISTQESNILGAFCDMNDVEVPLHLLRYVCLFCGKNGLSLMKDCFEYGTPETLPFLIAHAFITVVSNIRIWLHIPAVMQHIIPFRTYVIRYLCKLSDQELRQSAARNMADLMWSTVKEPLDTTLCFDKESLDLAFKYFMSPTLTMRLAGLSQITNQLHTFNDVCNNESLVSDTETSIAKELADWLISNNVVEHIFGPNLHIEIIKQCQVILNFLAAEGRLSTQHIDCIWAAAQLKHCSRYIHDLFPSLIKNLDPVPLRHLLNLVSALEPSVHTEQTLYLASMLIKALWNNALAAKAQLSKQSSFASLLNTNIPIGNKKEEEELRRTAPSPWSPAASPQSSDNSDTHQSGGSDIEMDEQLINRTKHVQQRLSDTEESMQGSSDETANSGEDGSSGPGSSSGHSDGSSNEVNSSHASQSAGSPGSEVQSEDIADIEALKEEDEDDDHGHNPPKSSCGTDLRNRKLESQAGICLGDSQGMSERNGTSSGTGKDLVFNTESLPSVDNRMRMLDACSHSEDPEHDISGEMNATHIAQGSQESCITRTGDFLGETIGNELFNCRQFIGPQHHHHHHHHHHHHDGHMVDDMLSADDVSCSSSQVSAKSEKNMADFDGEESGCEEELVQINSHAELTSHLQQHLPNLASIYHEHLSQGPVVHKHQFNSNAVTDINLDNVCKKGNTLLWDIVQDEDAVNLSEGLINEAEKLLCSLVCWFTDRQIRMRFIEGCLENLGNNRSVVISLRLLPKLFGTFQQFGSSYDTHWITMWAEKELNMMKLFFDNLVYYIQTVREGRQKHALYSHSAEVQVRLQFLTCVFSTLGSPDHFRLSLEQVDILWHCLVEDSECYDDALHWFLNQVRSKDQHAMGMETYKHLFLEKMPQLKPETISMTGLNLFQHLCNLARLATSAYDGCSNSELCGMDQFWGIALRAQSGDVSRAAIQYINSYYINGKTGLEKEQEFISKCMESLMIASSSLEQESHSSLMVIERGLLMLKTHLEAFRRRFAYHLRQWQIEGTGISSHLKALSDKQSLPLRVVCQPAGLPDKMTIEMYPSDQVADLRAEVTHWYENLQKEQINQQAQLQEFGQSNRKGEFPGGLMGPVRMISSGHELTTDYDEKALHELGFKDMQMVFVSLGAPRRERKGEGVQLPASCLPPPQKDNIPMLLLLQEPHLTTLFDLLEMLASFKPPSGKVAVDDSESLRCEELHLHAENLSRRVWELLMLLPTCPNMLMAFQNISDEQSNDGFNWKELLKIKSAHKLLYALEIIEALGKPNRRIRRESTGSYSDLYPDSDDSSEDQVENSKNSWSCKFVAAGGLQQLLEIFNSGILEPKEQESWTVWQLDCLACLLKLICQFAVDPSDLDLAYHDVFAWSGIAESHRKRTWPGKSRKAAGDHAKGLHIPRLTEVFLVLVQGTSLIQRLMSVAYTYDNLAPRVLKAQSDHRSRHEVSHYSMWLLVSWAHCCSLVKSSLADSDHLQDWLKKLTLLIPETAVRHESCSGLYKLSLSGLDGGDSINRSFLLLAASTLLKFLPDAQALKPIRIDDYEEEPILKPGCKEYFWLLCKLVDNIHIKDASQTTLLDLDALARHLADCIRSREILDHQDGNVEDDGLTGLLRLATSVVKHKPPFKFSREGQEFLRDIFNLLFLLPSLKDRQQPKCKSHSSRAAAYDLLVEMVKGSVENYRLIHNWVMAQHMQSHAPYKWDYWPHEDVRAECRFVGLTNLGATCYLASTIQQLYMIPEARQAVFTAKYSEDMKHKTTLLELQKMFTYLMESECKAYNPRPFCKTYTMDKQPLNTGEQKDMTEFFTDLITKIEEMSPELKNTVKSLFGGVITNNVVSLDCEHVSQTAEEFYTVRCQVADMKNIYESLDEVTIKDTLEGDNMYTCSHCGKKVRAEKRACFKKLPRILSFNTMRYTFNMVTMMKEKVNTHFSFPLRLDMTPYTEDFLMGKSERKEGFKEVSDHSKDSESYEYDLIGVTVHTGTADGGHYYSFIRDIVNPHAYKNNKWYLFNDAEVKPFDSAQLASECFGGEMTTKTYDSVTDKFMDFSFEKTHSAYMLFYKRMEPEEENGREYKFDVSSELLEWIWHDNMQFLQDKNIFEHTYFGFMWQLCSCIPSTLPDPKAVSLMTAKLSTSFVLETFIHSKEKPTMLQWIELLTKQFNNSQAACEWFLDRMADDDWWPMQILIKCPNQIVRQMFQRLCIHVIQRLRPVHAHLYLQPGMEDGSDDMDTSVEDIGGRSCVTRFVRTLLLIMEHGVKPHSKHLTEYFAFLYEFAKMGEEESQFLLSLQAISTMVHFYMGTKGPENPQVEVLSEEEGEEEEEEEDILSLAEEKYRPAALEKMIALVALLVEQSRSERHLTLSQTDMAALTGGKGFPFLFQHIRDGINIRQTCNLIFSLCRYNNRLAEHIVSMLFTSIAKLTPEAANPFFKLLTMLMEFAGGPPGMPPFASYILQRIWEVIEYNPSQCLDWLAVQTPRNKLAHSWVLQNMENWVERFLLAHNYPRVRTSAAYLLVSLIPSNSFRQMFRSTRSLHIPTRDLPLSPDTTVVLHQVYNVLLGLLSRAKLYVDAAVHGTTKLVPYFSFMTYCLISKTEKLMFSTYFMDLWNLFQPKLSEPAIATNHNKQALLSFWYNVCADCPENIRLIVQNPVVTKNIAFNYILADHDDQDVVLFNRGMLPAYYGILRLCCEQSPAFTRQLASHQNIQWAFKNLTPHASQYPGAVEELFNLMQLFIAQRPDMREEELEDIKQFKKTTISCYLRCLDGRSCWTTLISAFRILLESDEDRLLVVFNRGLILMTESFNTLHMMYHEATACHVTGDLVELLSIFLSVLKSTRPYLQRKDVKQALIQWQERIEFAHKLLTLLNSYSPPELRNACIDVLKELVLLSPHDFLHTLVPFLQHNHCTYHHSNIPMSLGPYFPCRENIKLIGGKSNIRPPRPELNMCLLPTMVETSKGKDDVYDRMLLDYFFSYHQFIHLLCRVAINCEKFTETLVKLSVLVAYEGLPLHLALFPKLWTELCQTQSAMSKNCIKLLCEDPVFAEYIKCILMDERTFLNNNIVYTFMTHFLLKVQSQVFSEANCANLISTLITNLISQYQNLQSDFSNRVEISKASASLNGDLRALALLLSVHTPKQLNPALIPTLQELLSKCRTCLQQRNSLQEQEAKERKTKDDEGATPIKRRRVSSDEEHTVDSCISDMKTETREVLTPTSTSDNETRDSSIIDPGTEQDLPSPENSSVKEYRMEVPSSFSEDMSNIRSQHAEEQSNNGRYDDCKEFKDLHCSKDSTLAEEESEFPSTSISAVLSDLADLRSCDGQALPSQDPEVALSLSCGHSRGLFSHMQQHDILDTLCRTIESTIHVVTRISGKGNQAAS
# UniProt Q9UL33, sequence (Q9UL33 whole entry, looked up): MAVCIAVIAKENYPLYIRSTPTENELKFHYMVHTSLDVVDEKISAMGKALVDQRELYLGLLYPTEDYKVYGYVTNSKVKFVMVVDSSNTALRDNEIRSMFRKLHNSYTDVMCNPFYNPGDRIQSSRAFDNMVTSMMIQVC
Target,log2 fold change (saracatinib),log2 fold change (sotrastaurin),log2 fold change (alvocidib),log2 fold change (Tubastatin A),log2 fold change [1],log2 fold change (defactinib),log2 fold change (rucaparib),log2 fold change [2],log2 fold change (encorafenib),log2 fold change [3],log2 fold change [4],log2 fold change (filanesib),log2 fold change (zotarolimus),log2 fold change (idasanutlin),log2 fold change (alisertib),log2 fold change [5],log2 fold change (gefitinib),log2 fold change [6],log2 fold change (lapatinib),log2 fold change (pictilisib)
VPS28 (UniProt Q9UK41),-0.101,-0.078,-0.135,0.072,0.043,-0.172,-0.044,-0.046,0.082,-0.033,-0.17,-0.061,0.008,-0.076,0.07,0.038,0.027,0.033,0.023,0.059
TTI2 (UniProt Q6NXR4),-0.028,-0.187,0.027,-0.02,0.051,-0.073,0.119,-0.036,0.037,-0.038,0.012,0.06,-0.008,-0.04,0.028,-0.034,-0.081,-0.025,0.033,
TPM2 (UniProt P07951),0.177,-0.033,-0.078,-0.012,0.004,0.042,-0.027,-0.026,-0.006,0.102,0.503 (active),-0.024,0.013,-0.026,-0.058,-0.055,-0.003,-0.14,0.166,-0.181
WDR46 (UniProt O15213),-0.095,0.003,0.387,0.101,0.101,0.39,0.289,0.084,0.128,-0.015,-0.129,0.425,0.075,0.156,-0.162,0.037,-0.036,-0.018,-0.006,-0.052
TRAPPC2L (UniProt Q9UL33),-0.07,-0.101,-0.015,0.011,-0.376 (active),-0.032,0.03,-0.026,0.012,-0.042,-0.102,-0.05,0.098,-0.026,-0.029,0.03,0,-0.062,0.088,-0.018
UFM1 (UniProt P61960),0.028,-0.004,-0.262,0.097,0.026,-0.066,-0.119,-0.013,0.029,-0.031,0.048,-0.08,-0.139,0.28,-0.001,0.01,0.069,0.055,-0.002,
TRIM44 (UniProt Q96DX7),0.035,-0.076,-0.008,0.116,-0.01,-0.053,-0.092,-0.026,0.032,0.025,-0.074,0.022,0.005,-0.025,0.008,-0.047,-0.027,-0.033,0.025,0.039
WDR41 (UniProt Q9HAD4),0.071,-0.037,-0.014,-0.054,-0.046,-0.007,0.015,-0.031,0.008,0.036,0.025,-0.154,-0.007,-0.031,-0.072,-0.254,-0.002,0.014,0.049,-0.056
VTA1 (UniProt Q9NP79),0.028,-0.022,-0.081,-0.046,0.045,-0.029,0.011,-0.011,0.023,-0.033,-0.01,-0.033,0.044,-0.094,-0.014,0.056,-0.003,-0.008,-0.014,0.006
USP15 (UniProt Q9Y4E8),-0.013,-0.093,-0.069,0.014,0.049,-0.093,0.032,0.019,0.061,-0.031,0.027,-0.004,0.051,-0.018,-0.043,0.016,0.028,-0.05,-0.021,-0.027
VPS50 (UniProt Q96JG6),-0.108,-0.089,-0.07,0.036,0.04,-0.11,0.033,-0.012,0.1,-0.022,0.023,-0.021,0.028,-0.157,0.019,0.012,0.007,-0.027,-0.006,-0.003
TMTC3 (UniProt Q6ZXV5),-0.03,0.028,0.009,0.009,0.012,0.009,0.022,0.006,0.028,-0.019,-0.092,0.01,0.006,-0.03,0.105,-0.085,-0.007,-0.041,0.053,0.032
TMEM223 (UniProt A0PJW6),0.114,0.048,-0.025,-0.059,0.045,0.015,-0.03,-0.02,-0.047,0.022,-0.042,-0.109,0.083,-0.112,-0.046,-0.147,-0.028,0.038,0.018,-0.007
UFL1 (UniProt O94874),-0.033,-0.035,0.027,0.076,0.018,-0.045,0.1,0,0.121,-0.119,0.029,-0.022,0.025,-0.108,-0.074,0.212,0.003,-0.071,-0.017,0.016
USP34 (UniProt Q70CQ2),0.006,-0.102,-0.274,0.069,-0.049,-0.164,-0.055,-0.015,0.08,0.002,0.021,0.011,-0.03,-0.239,0.021,0,-0.024,-0.073,0.011,0.135
TPP1 (UniProt O14773),-0.008,-0.005,-0.005,0.005,0.007,0.049,-0.013,-0.013,0.018,0.011,0.024,-0.175,0,-0.008,0.168,-0.072,-0.039,0.087,-0.026,0.011
